From PubChem BioAssay (EPA / NIEHS)
Calls of active or inactive are those of the source. Rule for the calls: active = hit-call score of the fitted dose curve at least 0.9, where 1 is the maximum; inactive = score below 0.9.

assay: ATG_TAL_CIS: Attagene CIS-FACTORIAL HepG2 Assay for human TAL Basal Promoter (AID 2282966); details: HepG2 Attagene cis-factorial TAL promoter reporter; actives raise or lower the signal;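 note: background control endpoint measuring basal TAL promoter reporter mRNA not a specific factor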
Outline: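 Steps: transfect HepG2 with multiple reporter transcription units; dose 24 h; isolate RNA, reverse-transcribe, PCR-amplify, label with 6-FAM, digest with HpaI; resolve by capillary electrophoresis. Bidirectional fitting against DMSO baseline.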

Row | SMILES | outcome
1 | O=C(O)c1cc(C(=O)O)cc([N+](=O)[O-])c1 | inactive
2 | O=C(Nc1ccc([N+](=O)[O-])cc1)Nc1ccc([N+](=O)[O-])cc1 (tested in a mixture with another compound) | inactive
3 | O=C1c2ccccc2C(=O)c2c(O)ccc(O)c21 | inactive
4 | OCC#CCO | inactive
5 | Cc1ncc([N+](=O)[O-])n1CCO | inactive
6 | CCC1(c2ccccc2)C(=O)NCNC1=O | inactive
7 | OC[C@H]1O[C@@H](Oc2ccc(O)cc2)[C@H](O)[C@@H](O)[C@@H]1O | inactive
8 | COS(=O)(=O)O | inactive
9 | Cc1occc(=O)c1OC(=O)C(C)C | inactive
10 | CC1=NN(c2ccc(S(=O)(=O)O)cc2)C(=O)C1 | inactive
11 | CC(C)NCC(O)COc1ccc(CC(N)=O)cc1 (configuration not stated) | inactive
12 | CC(C)OCCO | inactive
13 | CN(C)C(=O)Nc1ccc(Oc2ccc(Cl)cc2)cc1 | inactive
14 | COc1cc(C(C)C)ccc1C | inactive
15 | C=C(C)[C@@H]1CC=C(C)C(=O)C1 | inactive
16 | CC1(C)O[C@@H]2[C@@H](CO[C@@]3(COS(N)(=O)=O)OC(C)(C)O[C@@H]23)O1 | inactive
17 | COc1cc(CCC(C)=O)ccc1O | inactive

Row | SMILES | outcome
18 | CC=Cc1ccc(OC)c(OC)c1 | inactive
19 | CC[N+](C)(CC)CC | inactive
20 | C[Si](C)(C)O[Si](C)(C)C | inactive
21 | C=Cc1ccncc1 | inactive
22 | CSc1c(Cl)c(Cl)c(Cl)c(Cl)c1Cl | inactive
23 | Clc1cc(Cl)c(-c2c(Cl)c(Cl)cc(Cl)c2Cl)cc1Cl | inactive
24 | CCOC(=O)CN | inactive
25 | C=CCCCCCCCCCC | inactive
26 | COC(=O)C=C(C)CCC=C(C)C | inactive
27 | CCCCCCCCN1CCCC1=O | inactive
28 | CS(=O)(=O)c1ccc(Cl)cc1 | inactive
29 | O=C(c1ccccc1)C(O)c1ccccc1 (configuration not stated) | inactive
30 | CCCCCCCCCCCCCC(=O)OCC(O)CO (configuration not stated) | inactive
31 | CCCCCCCCCCCCS(=O)(=O)Cl | inactive
32 | CCCCCCC(C)(C)S | inactive
33 | CCOc1ccc(NC(=O)CC(C)=O)cc1 | inactive
34 | O=P(O)(O)O | inactive

assay: ATG_TGFb_CIS: Attagene CIS-FACTORIAL HepG2 Assay for human Transforming Growth Factor (TGF) (AID 2282967); details: HepG2 Attagene CIS TGFb reporter, mRNA transcription; actives raise or lower the signal
Outline: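 After a 24-hour incubation with compound, transfected HepG2 cells were lysed for RNA; reporter cDNA was amplified, fluorescently end-labeled and separated by CE. DMSO served as baseline for bidirectional fits.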

Row | SMILES | outcome | AC50
35 | O=C(O)c1cc(C(=O)O)cc([N+](=O)[O-])c1 | inactive | –
36 | O=C(Nc1ccc([N+](=O)[O-])cc1)Nc1ccc([N+](=O)[O-])cc1 (tested in a mixture with another compound) | inactive | –
37 | O=C1c2ccccc2C(=O)c2c(O)ccc(O)c21 | inactive | –
38 | OCC#CCO | inactive | –
39 | Cc1ncc([N+](=O)[O-])n1CCO | inactive | –
40 | CCC1(c2ccccc2)C(=O)NCNC1=O | inactive | –
41 | OC[C@H]1O[C@@H](Oc2ccc(O)cc2)[C@H](O)[C@@H](O)[C@@H]1O | inactive | –
42 | COS(=O)(=O)O | inactive | –
43 | Cc1occc(=O)c1OC(=O)C(C)C | inactive | –
44 | CC1=NN(c2ccc(S(=O)(=O)O)cc2)C(=O)C1 | inactive | –
45 | CC(C)NCC(O)COc1ccc(CC(N)=O)cc1 (configuration not stated) | inactive | –
46 | CC(C)OCCO | inactive | –
47 | CN(C)C(=O)Nc1ccc(Oc2ccc(Cl)cc2)cc1 | inactive | –
48 | COc1cc(C(C)C)ccc1C | inactive | –
49 | O=C(O)c1cccnc1C(=O)O | inactive | –
50 | CCCC(=O)c1ccccc1 | inactive | –
51 | CCCCCCCCC=CCCCCCCCC1=NCCN1CCO | – | 0.666 µM (active)
52 | C=C(C)[C@@H]1CC=C(C)C(=O)C1 | inactive | –
53 | CC1(C)O[C@@H]2[C@@H](CO[C@@]3(COS(N)(=O)=O)OC(C)(C)O[C@@H]23)O1 | inactive | –
54 | COc1cc(CCC(C)=O)ccc1O | inactive | –

Row | SMILES | outcome | AC50
55 | CC=Cc1ccc(OC)c(OC)c1 | inactive | –
56 | CC[N+](C)(CC)CC | inactive | –
57 | C[Si](C)(C)O[Si](C)(C)C | inactive | –
58 | C=Cc1ccncc1 | inactive | –
59 | CSc1c(Cl)c(Cl)c(Cl)c(Cl)c1Cl | inactive | –
60 | Clc1cc(Cl)c(-c2c(Cl)c(Cl)cc(Cl)c2Cl)cc1Cl | inactive | –
61 | CCOC(=O)CN | inactive | –
62 | C=CCCCCCCCCCC | inactive | –
63 | COC(=O)C=C(C)CCC=C(C)C | inactive | –
64 | CCCCCCCCN1CCCC1=O | inactive | –
65 | CS(=O)(=O)c1ccc(Cl)cc1 | inactive | –
66 | CC(C)CCOC(=O)c1ccccc1 | inactive | –
67 | O=C(c1ccccc1)C(O)c1ccccc1 (configuration not stated) | inactive | –
68 | CCCCCCCCCCCCCC(=O)OCC(O)CO (configuration not stated) | inactive | –
69 | CCCCCCCCCCCCS(=O)(=O)Cl | inactive | –
70 | CCCCCCC(C)(C)S | inactive | –
71 | CCOc1ccc(NC(=O)CC(C)=O)cc1 | inactive | –
72 | O=CCc1ccccc1 | inactive | –
73 | O=P(O)(O)O | inactive | –

assay: ATG_VDRE_CIS: Attagene CIS-FACTORIAL HepG2 Assay for human Vitamin D Receptor Element (VDRE) (AID 2282968); details: HepG2 VDRE cis-reporter transcription, actives raise or lower the signal
Outline: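 In transiently transfected HepG2 liver cells, gain or loss of reporter mRNA after 24 h exposure is scored relative to DMSO, using fluorescence detection by capillary electrophoresis of RT-PCR products.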

Row | SMILES | outcome | AC50
74 | O=C(O)c1cc(C(=O)O)cc([N+](=O)[O-])c1 | inactive | –
75 | O=C(Nc1ccc([N+](=O)[O-])cc1)Nc1ccc([N+](=O)[O-])cc1 (tested in a mixture with another compound) | inactive | –
76 | O=C1c2ccccc2C(=O)c2c(O)ccc(O)c21 | inactive | –
77 | OCC#CCO | inactive | –
78 | CCC1(c2ccccc2)C(=O)NCNC1=O | inactive | –
79 | OC[C@H]1O[C@@H](Oc2ccc(O)cc2)[C@H](O)[C@@H](O)[C@@H]1O | inactive | –
80 | COS(=O)(=O)O | inactive | –
81 | Cc1occc(=O)c1OC(=O)C(C)C | inactive | –
82 | CC1=NN(c2ccc(S(=O)(=O)O)cc2)C(=O)C1 | inactive | –
83 | CC(C)OCCO | inactive | –
84 | CCCC(=O)c1ccccc1 | inactive | –
85 | CCCCCCCCC=CCCCCCCCC1=NCCN1CCO | inactive | –
86 | C=C(C)[C@@H]1CC=C(C)C(=O)C1 | inactive | –
87 | CC1(C)O[C@@H]2[C@@H](CO[C@@]3(COS(N)(=O)=O)OC(C)(C)O[C@@H]23)O1 | inactive | –
88 | COc1cc(CCC(C)=O)ccc1O | inactive | –
89 | CC=Cc1ccc(OC)c(OC)c1 | inactive | –
90 | C=Cc1ccncc1 | – | 20.2 µM (active)
91 | CCOC(=O)CN | inactive | –
92 | CCCCCCCCN1CCCC1=O | inactive | –
93 | CS(=O)(=O)c1ccc(Cl)cc1 | inactive | –
94 | O=C(c1ccccc1)C(O)c1ccccc1 (configuration not stated) | inactive | –
95 | CCCCCCCCCCCCCC(=O)OCC(O)CO (configuration not stated) | inactive | –
96 | O=CCc1ccccc1 | inactive | –
97 | O=P(O)(O)O | inactive | –
